Measurements published in paper PMC10812921, “Transcriptional Coactivator BOB1 (OBF1, OCA-B) Modulates the Specificity of DNA Recognition by the POU-Domain Factors OCT1 and OCT2 in a Monomeric Configuration”.

target: POU1 (OCT1 POU domain);BOB1 (OBF1, OCA-B) (human;human, UniProt P14859;Q16633 260-458;1-256, |); assay: EMSA-SELEX-seq; with BOB1 (ternary complex band); 20 mM Tris-HCl pH 7.6, 140 mM NaCl, 10% glycerol, 0.5 mM EDTA, 0.05% Triton X-100, 0.1 mg/mL BSA, 0.1 mg/mL poly(dI-dC), 5 mM DTT, room temperature, 20 min; high values mean tight binding; conditions: protein: recombinant;recombinant; copies: 1;1; dsDNA, one strand shown
How it was run: (§1)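 In this selection, tagged POU-domain proteins from E. coli BL21, purified under denaturing conditions and renatured, were bound to a PCR-amplified double-stranded random 35-nt library with or without coactivator protein. Reactions held 30 ng protein, 300 ng library and, where used, 28 ng coactivator protein in 20 μL Tris–HCl pH 7.6 binding buffer for 20 min at RT. Complex bands were cut from native 6% PAGE, eluted and PCR-amplified over four rounds, then Illumina-sequenced, and binding preference is the percentage of sequenced 8-mers matching a motif pattern.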

| Sequence | binding signal |
| --- | --- |
| AAGGGAAG | 0.0511 % of ANNNNAAN 8-mers |
| ACGGCAAC | 0.0152 % of ANNNNAAN 8-mers |
| ACGCTAAA | 0.0281 % of ANNNNAAN 8-mers |
| ACTGGAAC | 0.0183 % of ANNNNAAN 8-mers |
| AAGTAAAG | 0.0687 % of ANNNNAAN 8-mers |
| AGTAAAAG | 0.0913 % of ANNNNAAN 8-mers |
| ATCGCAAC | 0.014 % of ANNNNAAN 8-mers |
| AAAAAAAT | 0.152 % of ANNNNAAN 8-mers |
| ATGGTAAG | 0.071 % of ANNNNAAN 8-mers |
| AGGCGAAA | 0.0386 % of ANNNNAAN 8-mers |
| ACAAAAAC | 0.0706 % of ANNNNAAN 8-mers |
| AGGTTAAT | 0.0921 % of ANNNNAAN 8-mers |
| AAAATAAT | 0.153 % of ANNNNAAN 8-mers |
| ATAAAAAC | 0.0562 % of ANNNNAAN 8-mers |
| AACAGAAC | 0.018 % of ANNNNAAN 8-mers |
| ATACAAAG | 0.139 % of ANNNNAAN 8-mers |
| AAGGTAAT | 0.0925 % of ANNNNAAN 8-mers |
| ATACGAAG | 0.0574 % of ANNNNAAN 8-mers |
| ACCATAAC | 0.014 % of ANNNNAAN 8-mers |
| AATGTAAC | 0.046 % of ANNNNAAN 8-mers |

| Sequence | binding signal |
| --- | --- |
| AGCCTAAT | 0.0324 % of ANNNNAAN 8-mers |
| ATGTAAAG | 0.489 % of ANNNNAAN 8-mers |
| AAAACAAA | 0.262 % of ANNNNAAN 8-mers |
| AGTGCAAC | 0.0113 % of ANNNNAAN 8-mers |
| AGACTAAG | 0.03 % of ANNNNAAN 8-mers |
| ATCTCAAG | 0.039 % of ANNNNAAN 8-mers |
| ACAGCAAG | 0.0164 % of ANNNNAAN 8-mers |
| ACAAAAAA | 0.0808 % of ANNNNAAN 8-mers |
| ACTTAAAA | 0.0464 % of ANNNNAAN 8-mers |
| ATTCAAAT | 1.57 % of ANNNNAAN 8-mers |
| ATAATAAG | 0.094 % of ANNNNAAN 8-mers |
| ATTGTAAG | 0.0593 % of ANNNNAAN 8-mers |
| AGTCGAAA | 0.0324 % of ANNNNAAN 8-mers |
| ATGAAAAG | 0.175 % of ANNNNAAN 8-mers |
| ATTTTAAG | 0.0964 % of ANNNNAAN 8-mers |
| ACCCAAAG | 0.0203 % of ANNNNAAN 8-mers |
| ATGCAAAA | 3.15 % of ANNNNAAN 8-mers |
| AACTGAAT | 0.0562 % of ANNNNAAN 8-mers |
| AAAGAAAT | 0.16 % of ANNNNAAN 8-mers |

target: T1, POU2 (OCT2 POU domain);BOB1 (OBF1, OCA-B) (human;human, UniProt P09086;Q16633 175-386;1-256, |); assay: as above; conditions: protein: recombinant;recombinant; copies: 1;1; dsDNA, one strand shown
T1 sequence 1: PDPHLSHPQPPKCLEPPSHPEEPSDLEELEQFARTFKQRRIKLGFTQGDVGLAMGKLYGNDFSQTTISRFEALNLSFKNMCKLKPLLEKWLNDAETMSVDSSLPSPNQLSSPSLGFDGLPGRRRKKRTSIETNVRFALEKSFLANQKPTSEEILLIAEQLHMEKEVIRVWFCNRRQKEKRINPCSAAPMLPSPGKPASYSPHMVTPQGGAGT
T1 sequence 2: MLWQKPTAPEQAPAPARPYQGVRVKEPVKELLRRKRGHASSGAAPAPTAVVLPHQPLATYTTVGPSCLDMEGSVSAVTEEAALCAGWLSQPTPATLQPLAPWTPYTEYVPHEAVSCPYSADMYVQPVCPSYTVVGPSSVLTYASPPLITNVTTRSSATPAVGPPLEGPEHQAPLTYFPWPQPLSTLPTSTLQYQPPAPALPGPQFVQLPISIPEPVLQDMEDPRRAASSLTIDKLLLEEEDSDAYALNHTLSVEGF
How it was run: as §1

| Sequence | binding signal |
| --- | --- |
| AAGGGAAG | 0.0388 % of ANNNNAAN 8-mers |
| ACGGCAAC | 0.0124 % of ANNNNAAN 8-mers |
| ACGCTAAA | 0.0322 % of ANNNNAAN 8-mers |
| ACTGGAAC | 0.0206 % of ANNNNAAN 8-mers |
| AAGTAAAG | 0.0545 % of ANNNNAAN 8-mers |
| AGTAAAAG | 0.0578 % of ANNNNAAN 8-mers |
| ATCGCAAC | 0.0239 % of ANNNNAAN 8-mers |
| AAAAAAAT | 0.12 % of ANNNNAAN 8-mers |
| ATGGTAAG | 0.09 % of ANNNNAAN 8-mers |
| AGGCGAAA | 0.0363 % of ANNNNAAN 8-mers |
| ACAAAAAC | 0.0405 % of ANNNNAAN 8-mers |
| AGGTTAAT | 0.108 % of ANNNNAAN 8-mers |
| AAAATAAT | 0.155 % of ANNNNAAN 8-mers |
| ATAAAAAC | 0.0495 % of ANNNNAAN 8-mers |
| AACAGAAC | 0.0231 % of ANNNNAAN 8-mers |
| ATACAAAG | 0.09 % of ANNNNAAN 8-mers |
| AAGGTAAT | 0.128 % of ANNNNAAN 8-mers |
| ATACGAAG | 0.0388 % of ANNNNAAN 8-mers |
| ACCATAAC | 0.0198 % of ANNNNAAN 8-mers |
| AATGTAAC | 0.0545 % of ANNNNAAN 8-mers |

| Sequence | binding signal |
| --- | --- |
| AGCCTAAT | 0.038 % of ANNNNAAN 8-mers |
| ATGTAAAG | 0.477 % of ANNNNAAN 8-mers |
| AAAACAAA | 0.125 % of ANNNNAAN 8-mers |
| AGTGCAAC | 0.0215 % of ANNNNAAN 8-mers |
| AGACTAAG | 0.0314 % of ANNNNAAN 8-mers |
| ATCTCAAG | 0.0413 % of ANNNNAAN 8-mers |
| ACAGCAAG | 0.014 % of ANNNNAAN 8-mers |
| ACAAAAAA | 0.0528 % of ANNNNAAN 8-mers |
| ACTTAAAA | 0.052 % of ANNNNAAN 8-mers |
| ATTCAAAT | 1.95 % of ANNNNAAN 8-mers |
| ATAATAAG | 0.126 % of ANNNNAAN 8-mers |
| ATTGTAAG | 0.0594 % of ANNNNAAN 8-mers |
| AGTCGAAA | 0.0322 % of ANNNNAAN 8-mers |
| ATGAAAAG | 0.0867 % of ANNNNAAN 8-mers |
| ATTTTAAG | 0.101 % of ANNNNAAN 8-mers |
| ACCCAAAG | 0.0206 % of ANNNNAAN 8-mers |
| ATGCAAAA | 3.29 % of ANNNNAAN 8-mers |
| AACTGAAT | 0.0735 % of ANNNNAAN 8-mers |
| AAAGAAAT | 0.0958 % of ANNNNAAN 8-mers |
